# Assay results published in PubChem BioAssay AID743360 (Molecular Libraries Program, Specialized Chemistry Center, …, 2014).
# Unmarked numbers belong to inactive results. Active and inactive are the calls of the source.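 The calls were made as follows: active = calcium retention capacity relative to untreated control above about 1.1 ratio (limit read from the data); inactive = the rest.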
# Experiment: mtPTP inhibition via calcium retention, dose response, biochemical, dry powder samples, uHTS hits, Calcium Green-5N (AID 743360)
# Conditions: isolated mitochondria, Ca retention capacity
row,SMILES,CRC/CRC0 ratio at 12.5 uM (higher = more inhibition)
1,CN1CCN(CCc2ccc(NS(=O)(=O)c3cccc(Cl)c3)cc2)CC1,> 1
2,COc1ccc(Cl)cc1C(=O)Nc1ccc(CN2CCN(C(=O)OC(C)(C)C)CC2)cc1,1.33 (active)
3,O=S(=O)(Nc1ccc(CN2CCCCC2)cc1)c1ccc(F)c(Cl)c1,1.07
4,COc1ccc(Cl)cc1C(=O)Nc1ccc(N2CCOCC2)cc1,> 1
5,CN1CCN(Cc2ccc(NS(=O)(=O)c3ccc(F)c(Cl)c3)cc2)CC1,1.07
6,COc1ccc(Cl)cc1S(=O)(=O)Nc1ccc(CCN2CCN(C)CC2)cc1,1.03
7,O=S(=O)(Nc1ccc(CCN2CCCCC2)cc1)c1ccc(F)c(Cl)c1,1.07
8,COc1ccc(Cl)c(C(=O)Nc2ccc(CN3CCN(C(=O)OC(C)(C)C)CC3)cc2)c1,1.37 (active)
9,CN1CCN(CCc2ccc(NS(=O)(=O)c3cc(Cl)cc(Cl)c3)cc2)CC1,1.09
10,O=C(Nc1cccc(Cl)c1)c1cc(-c2ccccc2)on1,> 1
11,CN1CCN(c2ccc(Cl)cc2NC(=O)/C=C/c2cccc(F)c2)CC1,1.53 (active)
12,COc1ccc(Cl)cc1C(=O)Nc1cccc(CN2CCN(C(=O)OC(C)(C)C)CC2)c1,1.08
13,CN1CCN(c2ccc(NS(=O)(=O)c3cccc(Cl)c3)cc2)CC1,1.05
14,COc1ccc(Cl)cc1C(=O)Nc1ccc(CCN2CCN(C(=O)OC(C)(C)C)CC2)cc1,1.37 (active)
15,CN1CCN(c2ccc(NS(=O)(=O)c3cc(Cl)cc(Cl)c3)cc2)CC1,1.11 (active)
16,COc1ccc(Cl)c(C(=O)Nc2ccc(CCN3CCN(C(=O)OC(C)(C)C)CC3)cc2)c1,1.11 (active)
17,Cc1ccc(Cl)cc1NC(=O)c1cc(-c2cccc(O)c2)on1,9.18 (active)

row,SMILES,CRC/CRC0 ratio at 12.5 uM (higher = more inhibition)
1,COc1ccc(NC(=O)c2cc(-c3cccc(O)c3)on2)cc1Cl,3.26 (active)
2,COc1ccc(Cl)c(C(=O)Nc2ccc(CCN3CCCCC3)cc2)c1,> 1
3,CN1CCN(c2ccccc2NC(=O)c2ccc(OCc3ccccc3)cc2)CC1,1.24 (active)
4,COc1ccc(Cl)cc1C(=O)Nc1ccc(N2CCCCC2)cc1,1.05
5,COc1ccccc1C(=O)Nc1ccc(C(=O)N2CCCCC2)cc1,> 1
6,COc1ccc(Cl)cc1C(=O)Nc1ccc(CCN2CCOCC2)cc1,1.23 (active)
7,CCN(CC)c1ccc(NC(=O)c2ccc(OC)c(Cl)c2)cc1,0.976
8,COc1ccc(Cl)cc1C(=O)Nc1cccc(CN2CCNCC2)c1,1.52 (active)
9,O=C(Nc1ccc(CN2CCCCC2)cc1)c1ccc(Cl)c(OCc2ccccc2)c1,21.3 (active)
10,O=S(=O)(Nc1ccc(CN2CCCCC2)cc1)c1cc(Cl)cc(Cl)c1,1.07
11,O=S(=O)(Nc1ccc(CCN2CCCCC2)cc1)c1cc(Cl)cc(Cl)c1,1.17 (active)
12,CN1CCN(c2ccc(NC(=O)c3cccc(OCc4ccccc4)c3)cc2)CC1,1.52 (active)
13,O=C(Nc1cc(Cl)ccc1F)c1cc(-c2cccc(O)c2)on1,6.53 (active)
14,O=C(Nc1cc(Cl)cc(Cl)c1)c1cc(-c2cccc(O)c2)on1,12.1 (active)
15,COc1ccc(Cl)cc1C(=O)Nc1ccc(CN2CCCCC2)cc1,1.8 (active)
16,CN1CCN(CCc2ccc(NS(=O)(=O)c3ccc(F)c(Cl)c3)cc2)CC1,1.08
